Bioassay records as filed in PubChem BioAssay.
RGS4-Gao reg – modulates binding of RGS4 to human Galphao | P09471 | Multiplexed bead flow cytometry; actives lie on both sides | binding response (% of control), % at 10 µM | 220,000 compounds, 0.33% hits; in the data active means binding response below about 49% or above about 150%; inactive means in between;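 further: fluorescent Galphao activated with aluminum fluoride binding bead-coupled RGS4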
RGS8-Gao – modulates binding of RGS8 to human Galphao; multiplexed bead flow cytometry; actives lie on both sides; response (percent of control binding), % at 10 µM; AID 1423; P09471; 220,000 compounds, 0.34% hits; in the data active means response below about 60% or above about 140%; inactive means in between;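 further: Galphao activated as the GDP aluminium fluoride complex binding bead-coupled RGS8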
RGS16-Gao HTS – RGS16-Galphao interaction regulator (human) | bead-based flow cytometry RGS16-Galphao binding, fluorescence; actives lie on both sides | binding response (% of control), % at 10 µM | 220,000 compounds, 0.38% hits | AID 1441;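 further: Galphao activated by GDP with aluminum fluoride before binding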
GSH bead fluor – GSH bead compound fluorescence profile | GSH beads flow cytometry, compound fluorescence 488/530 nm; stronger effect = higher value | fluorescence (KMESF) at 10 µM | 190,000 compounds, 0.25% hits | AID 1776; in the data active means fluorescence above about 89;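 further: glutathione beads carrying GST-tagged Bcl family fusion proteins plus one bare bead set; values are compound well signal with DMSO vehicle wells as background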
Avidin bead fluor – avidin bead compound fluorescence profile; 220,000 compounds, 0.38% hits; Avidin beads, compound fluorescence 488/530 nm, flow cytometry; stronger effect = higher value; fluorescence (KMESF) at 10 µM; in the data active means fluorescence above about 47
RGS7-Gao – regulators of human RGS7-Galphao interaction; P09471; Multiplexed bead flow cytometry, RGS7-Galphao binding; actives lie on both sides; binding response (% of control), % at 10 µM; 220,000 compounds, 0.35% hits; AID 1439; in the data active means binding response below about 49% or above about 150%; inconclusive means no clear call, values can overlap the other calls; inactive means in between;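 further: fluorescent Galphao held in activated GDP-AlF4 state binding bead-coupled RGS7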
RGS4-Gao HTS – modulates binding between human RGS4 and Galphao; shares compounds with RGS16-Gao HTS; AID 1504; RGS4–Galpha-o binding response, % at 10 µM; multiplexed bead flow cytometry, RGS–Galpha-o binding; 1,600 compounds, 99% hits;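 further: fluorescently labeled Galpha-o bound to GDP with aluminium fluoride binding biotinylated RGS beads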
Avidin counter – biotin-avidin bead binding disruption counter-screen | 1,700 tested, under 10 active | streptavidin beads, fluorescein-biotin binding, flow cytometry | shares compounds with RGS16-Gao HTS | AID 1783 | inhibition, % at 10 µM;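 active means inhibition above 50%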;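 further: median green fluorescence of gated singlet beads compared with DMSO control wells; 0% = DMSO wells and 100% = complete loss of bead fluorescence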
RGS8-Gao single – RGS8-Galphao interaction regulation, single point confirmation; 1,700 compounds, 3% hits; binding response (% of control), % at 10 µM; bead-based flow cytometry RGS8-Galphao binding, fluorescence; actives lie on both sides; shares compounds with RGS16-Gao HTS; in the data active means binding response below about 72% or above about 130%; inactive means in between;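 further: Galphao activated as GDP AlF4 complex before binding bead RGS8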
RGS7-Gao confirm – RGS7-Galphao interaction regulation, single point confirmation | shares compounds with RGS16-Gao HTS | bead-based flow cytometry RGS7-Galphao binding; actives lie on both sides | response (percent of control binding), % at 10 µM | 1,700 compounds, 7.8% hits | AID 1837; in the data active means response below about 75% or above about 130%; inactive means in between;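 further: fluorescent Galphao activated with GDP and aluminum fluoride binding bead-coupled RGS7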
RGS16-Gao single – RGS16-Galphao interaction regulation, single point confirmation. shares compounds with RGS16-Gao HTS. bead-based flow cytometry, RGS16-Galphao binding; actives lie on both sides. response (% of control binding), % at 10 µM. 1,700 compounds, 4% hits. AID 1838; in the data active means response below about 74% or above about 130%; inactive means in between;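 further: Galphao activated as the GDP aluminium fluoride complex binding bead-coupled RGS16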
RGS4-Gao confirm – confirmation of regulators of human RGS4-Galphao interaction | binding response (% of control), % at 10 µM | 1,700 compounds, 4% hits | shares compounds with RGS16-Gao HTS | RGS4-Galphao binding, multiplexed bead flow cytometry; actives lie on both sides; in the data active means binding response below about 74% or above about 130%; inactive means in between
RGS19-Gao single – confirmation of regulators of human RGS19-Galphao interaction. shares compounds with RGS16-Gao HTS. AID 1841. 1,700 compounds, 5% hits. bead-based flow cytometry RGS19-Galphao binding; actives lie on both sides. response (percent of control binding), % at 10 µM; in the data active means response below about 50% or above about 160%; inactive means in between;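 further: 100% = no compound control and 0% = blank background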
The depositor's hits bear a star; [ ] = remark or other dose. Sampled rows, rich in hits. Any-hit rate of the full collection: about 1.2%. Unless noted, how the calls were made is not given here.

COC(=O)C1=C2SCC(=O)N2C(N)=C(C#N)C1 was read as RGS4-Gao reg 100, RGS8-Gao 100, RGS16-Gao HTS 98, Avidin bead fluor 7 and RGS7-Gao inconclusive.
`O=C(Nc1ccccc1)N(C1=NCCC1)c1ccccc1` gave RGS4-Gao reg 104, RGS8-Gao 101, RGS16-Gao HTS 103, Avidin bead fluor 5 and RGS7-Gao inconclusive.
`Nc1n[nH]c(N)c1N=Nc1ccc(Cl)cc1Cl` gave RGS4-Gao reg 53, RGS8-Gao 72, RGS16-Gao HTS 82, GSH bead fluor 10, Avidin bead fluor 0, RGS7-Gao 46*, RGS4-Gao HTS 53*, Avidin counter -1, RGS8-Gao single 99, RGS7-Gao confirm 98, RGS16-Gao single 99, RGS4-Gao confirm 100 and RGS19-Gao single 88.
For Cc1c(NC(=O)CSc2nnc(COc3ccccc3)n2-c2ccccc2)c(=O)n(-c2ccccc2)n1C the results were RGS4-Gao reg 114, RGS8-Gao 101, RGS16-Gao HTS 104, GSH bead fluor 13, Avidin bead fluor 141*, RGS7-Gao 171*[activator] and RGS4-Gao HTS 114*.
`COc1ccccc1NC(=O)c1cc2cc(Br)ccc2cc1O` gave RGS4-Gao reg 87, RGS8-Gao 90, RGS16-Gao HTS 84, Avidin bead fluor 6 and RGS7-Gao inconclusive.
Screening Cc1ccc(S(=O)(=O)N2CCC(C(=O)N[C@H](C(=O)NC3CCS(=O)(=O)C3)C(C)C)CC2)cc1 (some centres not stated) returned RGS4-Gao reg 107, RGS8-Gao 108, RGS16-Gao HTS 100, GSH bead fluor 34, Avidin bead fluor 6 and RGS7-Gao 108.
For CC(O)CNC12CC3CC(CC(C3)C1)C2 (configuration not stated) the results were RGS4-Gao reg 87, RGS8-Gao 89, RGS16-Gao HTS 85, GSH bead fluor 12, Avidin bead fluor 6 and RGS7-Gao 91.
O=C(Nc1ccccc1)c1c2c(nc3ccccc13)CCCC2 was read as RGS4-Gao reg 101, RGS8-Gao 101, RGS16-Gao HTS 103, Avidin bead fluor 3 and RGS7-Gao inconclusive.
For CCN(CC)S(=O)(=O)c1ccc(C(=O)NC(C)(C)C)cc1 the results were RGS4-Gao reg 107, RGS8-Gao 105, RGS16-Gao HTS 106, GSH bead fluor 22, Avidin bead fluor 11 and RGS7-Gao 108.
